# Data from ChEMBL document CHEMBL1961873, “Compounds: GSK PKIS; Assays: Nanosyn kinase panel” (2012).
# Columns and labels:
# [1] = molecular target: T1, Mitogen-activated protein kinase 12 (Homo sapiens) (UniProt P53778); conditions: at 1 µM;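 further: values are averaged p38gamma kinase inhibition readings, compounds tested at 1 µM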
# T1 sequence (whole entry): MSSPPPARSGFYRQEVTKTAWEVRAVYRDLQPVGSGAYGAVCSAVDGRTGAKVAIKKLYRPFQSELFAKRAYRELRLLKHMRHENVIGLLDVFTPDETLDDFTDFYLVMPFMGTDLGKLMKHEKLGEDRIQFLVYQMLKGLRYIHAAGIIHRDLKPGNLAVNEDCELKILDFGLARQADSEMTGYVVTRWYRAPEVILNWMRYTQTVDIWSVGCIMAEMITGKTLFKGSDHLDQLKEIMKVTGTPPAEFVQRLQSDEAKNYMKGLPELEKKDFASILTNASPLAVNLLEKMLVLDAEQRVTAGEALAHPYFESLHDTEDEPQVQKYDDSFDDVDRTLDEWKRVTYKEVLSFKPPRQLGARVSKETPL
# [2] = molecular target: SRSF protein kinase 1 (Homo sapiens) (UniProt Q96SB4); conditions: at 0.1 µM
# Chain of SRSF protein kinase 1 (Homo sapiens) (Q96SB4 whole entry, canonical isoform): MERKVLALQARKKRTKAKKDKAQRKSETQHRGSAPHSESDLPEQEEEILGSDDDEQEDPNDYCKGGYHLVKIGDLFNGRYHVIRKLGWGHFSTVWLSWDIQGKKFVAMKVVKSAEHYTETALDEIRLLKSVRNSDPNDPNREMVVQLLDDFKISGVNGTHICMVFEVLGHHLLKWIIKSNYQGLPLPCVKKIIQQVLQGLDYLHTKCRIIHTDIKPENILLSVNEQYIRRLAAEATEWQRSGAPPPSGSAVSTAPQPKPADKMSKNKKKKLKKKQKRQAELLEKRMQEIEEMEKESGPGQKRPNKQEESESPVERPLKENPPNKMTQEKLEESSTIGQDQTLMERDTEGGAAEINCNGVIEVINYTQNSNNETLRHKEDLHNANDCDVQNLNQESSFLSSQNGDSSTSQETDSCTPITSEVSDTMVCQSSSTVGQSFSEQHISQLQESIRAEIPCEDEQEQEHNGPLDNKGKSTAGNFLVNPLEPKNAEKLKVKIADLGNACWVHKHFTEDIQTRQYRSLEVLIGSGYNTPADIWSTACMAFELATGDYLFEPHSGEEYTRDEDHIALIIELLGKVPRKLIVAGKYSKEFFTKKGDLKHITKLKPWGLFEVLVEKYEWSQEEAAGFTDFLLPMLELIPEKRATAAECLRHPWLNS
# [3] = molecular target: SRSF protein kinase 1 (Homo sapiens) (UniProt Q96SB4); conditions: at 1 µM
# [4] = molecular target: Phosphatidylinositol 4,5-bisphosphate 3-kinase catalytic subunit alpha isoform (Homo sapiens) (UniProt P42336); conditions: at 0.1 µM
# Chain of Phosphatidylinositol 4,5-bisphosphate 3-kinase catalytic subunit alpha isoform (Homo sapiens) (P42336 whole entry, canonical isoform): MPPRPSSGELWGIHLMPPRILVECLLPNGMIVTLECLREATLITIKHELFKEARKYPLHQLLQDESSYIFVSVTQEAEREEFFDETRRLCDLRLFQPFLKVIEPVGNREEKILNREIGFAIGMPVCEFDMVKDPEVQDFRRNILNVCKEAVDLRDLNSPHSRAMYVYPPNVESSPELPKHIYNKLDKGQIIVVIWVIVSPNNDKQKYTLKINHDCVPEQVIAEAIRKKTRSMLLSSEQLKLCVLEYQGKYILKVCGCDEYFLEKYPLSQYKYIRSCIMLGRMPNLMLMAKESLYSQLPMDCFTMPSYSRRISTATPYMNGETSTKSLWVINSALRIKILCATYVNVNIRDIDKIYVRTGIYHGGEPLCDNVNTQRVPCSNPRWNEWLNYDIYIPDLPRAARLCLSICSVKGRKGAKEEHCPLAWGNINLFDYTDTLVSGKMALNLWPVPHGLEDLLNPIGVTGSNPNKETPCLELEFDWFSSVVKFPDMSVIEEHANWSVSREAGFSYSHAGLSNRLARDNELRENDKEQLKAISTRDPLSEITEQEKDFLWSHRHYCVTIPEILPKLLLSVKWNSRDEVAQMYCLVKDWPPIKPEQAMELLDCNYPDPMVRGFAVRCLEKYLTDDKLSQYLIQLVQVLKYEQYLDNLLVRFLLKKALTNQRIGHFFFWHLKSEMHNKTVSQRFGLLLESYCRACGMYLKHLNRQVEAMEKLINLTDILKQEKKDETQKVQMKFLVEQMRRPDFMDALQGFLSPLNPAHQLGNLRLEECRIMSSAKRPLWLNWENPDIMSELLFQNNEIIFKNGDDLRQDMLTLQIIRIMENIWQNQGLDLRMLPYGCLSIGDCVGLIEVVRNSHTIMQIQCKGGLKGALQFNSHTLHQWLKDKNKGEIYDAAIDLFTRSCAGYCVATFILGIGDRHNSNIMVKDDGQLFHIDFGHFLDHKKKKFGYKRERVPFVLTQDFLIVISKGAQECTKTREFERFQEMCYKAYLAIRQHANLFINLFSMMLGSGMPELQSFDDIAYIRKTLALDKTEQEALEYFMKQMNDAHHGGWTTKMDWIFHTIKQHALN
# [5] = molecular target: Phosphatidylinositol 4,5-bisphosphate 3-kinase catalytic subunit alpha isoform (Homo sapiens) (UniProt P42336); conditions: at 1 µM
# [6] = molecular target: T2, Phosphatidylinositol 4,5-bisphosphate 3-kinase catalytic subunit delta isoform (Homo sapiens) (UniProt O00329); conditions: at 0.1 µM
# T2 sequence (whole entry): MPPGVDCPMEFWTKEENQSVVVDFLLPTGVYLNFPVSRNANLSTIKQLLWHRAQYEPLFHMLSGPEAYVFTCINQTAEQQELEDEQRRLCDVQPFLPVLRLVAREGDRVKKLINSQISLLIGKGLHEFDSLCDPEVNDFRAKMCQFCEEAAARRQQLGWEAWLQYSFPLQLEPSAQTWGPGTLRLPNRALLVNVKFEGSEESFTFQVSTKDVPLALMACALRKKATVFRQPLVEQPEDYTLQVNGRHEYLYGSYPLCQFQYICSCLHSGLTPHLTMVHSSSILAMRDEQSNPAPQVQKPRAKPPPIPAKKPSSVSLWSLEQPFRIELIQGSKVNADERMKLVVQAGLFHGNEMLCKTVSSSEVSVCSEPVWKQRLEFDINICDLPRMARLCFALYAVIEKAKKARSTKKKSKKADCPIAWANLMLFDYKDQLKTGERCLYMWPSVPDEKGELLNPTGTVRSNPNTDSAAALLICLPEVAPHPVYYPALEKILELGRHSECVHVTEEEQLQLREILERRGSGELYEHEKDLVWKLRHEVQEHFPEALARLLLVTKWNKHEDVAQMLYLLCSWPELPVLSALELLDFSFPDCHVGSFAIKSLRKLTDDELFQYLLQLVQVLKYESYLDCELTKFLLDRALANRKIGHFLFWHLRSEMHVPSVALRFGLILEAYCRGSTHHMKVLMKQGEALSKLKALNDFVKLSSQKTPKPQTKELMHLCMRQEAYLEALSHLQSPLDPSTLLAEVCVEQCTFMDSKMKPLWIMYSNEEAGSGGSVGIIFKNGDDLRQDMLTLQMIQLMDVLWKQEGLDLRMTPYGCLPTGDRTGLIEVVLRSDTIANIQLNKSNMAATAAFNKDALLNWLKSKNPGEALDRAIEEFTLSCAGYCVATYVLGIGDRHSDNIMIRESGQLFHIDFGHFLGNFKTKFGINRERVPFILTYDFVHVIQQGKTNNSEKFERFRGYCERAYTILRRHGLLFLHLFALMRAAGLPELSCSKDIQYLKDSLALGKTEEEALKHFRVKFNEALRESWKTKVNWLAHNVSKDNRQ
# [7] = molecular target: T2, Phosphatidylinositol 4,5-bisphosphate 3-kinase catalytic subunit delta isoform (Homo sapiens); conditions: at 1 µM
# [8] = molecular target: Phosphatidylinositol 4-kinase beta (Homo sapiens) (UniProt Q9UBF8); conditions: at 0.1 µM
# Chain of Phosphatidylinositol 4-kinase beta (Homo sapiens) (Q9UBF8 2-816 limits assumed): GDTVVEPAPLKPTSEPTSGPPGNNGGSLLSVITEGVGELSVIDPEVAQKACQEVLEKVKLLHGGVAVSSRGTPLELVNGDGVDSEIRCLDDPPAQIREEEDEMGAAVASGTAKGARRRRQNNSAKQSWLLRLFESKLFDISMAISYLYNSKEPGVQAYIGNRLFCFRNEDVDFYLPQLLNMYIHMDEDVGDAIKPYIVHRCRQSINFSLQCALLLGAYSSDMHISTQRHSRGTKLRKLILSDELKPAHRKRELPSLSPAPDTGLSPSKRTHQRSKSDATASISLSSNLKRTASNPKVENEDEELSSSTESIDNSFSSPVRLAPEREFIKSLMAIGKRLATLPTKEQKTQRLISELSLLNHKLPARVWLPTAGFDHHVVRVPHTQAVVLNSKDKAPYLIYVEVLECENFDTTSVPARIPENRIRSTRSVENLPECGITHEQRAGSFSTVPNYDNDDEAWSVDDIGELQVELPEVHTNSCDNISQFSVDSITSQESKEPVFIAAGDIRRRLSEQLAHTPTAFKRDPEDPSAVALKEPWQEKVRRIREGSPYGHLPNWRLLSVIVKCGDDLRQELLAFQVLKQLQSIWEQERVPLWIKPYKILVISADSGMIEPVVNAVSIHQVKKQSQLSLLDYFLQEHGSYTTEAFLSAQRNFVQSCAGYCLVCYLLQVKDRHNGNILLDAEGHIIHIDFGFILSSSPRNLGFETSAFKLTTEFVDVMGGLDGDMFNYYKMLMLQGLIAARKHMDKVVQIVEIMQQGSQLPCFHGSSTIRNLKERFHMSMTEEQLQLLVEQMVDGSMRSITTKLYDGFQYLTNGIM
# [9] = molecular target: Phosphatidylinositol 4-kinase beta (Homo sapiens) (UniProt Q9UBF8); conditions: at 1 µM
# [10] = molecular target: Sphingosine kinase 1 (Homo sapiens) (UniProt Q9NYA1); conditions: at 0.1 µM
# Chain of Sphingosine kinase 1 (Homo sapiens) (Q9NYA1 whole entry): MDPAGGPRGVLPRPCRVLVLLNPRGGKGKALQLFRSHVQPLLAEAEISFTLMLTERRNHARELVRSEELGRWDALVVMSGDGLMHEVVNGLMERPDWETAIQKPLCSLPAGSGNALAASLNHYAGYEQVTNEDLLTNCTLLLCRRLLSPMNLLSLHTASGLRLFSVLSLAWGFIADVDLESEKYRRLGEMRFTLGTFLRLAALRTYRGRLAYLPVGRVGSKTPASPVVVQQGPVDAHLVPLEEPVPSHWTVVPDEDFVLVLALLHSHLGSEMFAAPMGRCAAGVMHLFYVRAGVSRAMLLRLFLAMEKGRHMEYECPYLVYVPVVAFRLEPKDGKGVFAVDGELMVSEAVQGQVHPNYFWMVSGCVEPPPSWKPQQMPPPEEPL
# [11] = molecular target: Sphingosine kinase 1 (Homo sapiens) (UniProt Q9NYA1); conditions: at 1 µM
# [12] = molecular target: T3, Sphingosine kinase 2 (Homo sapiens) (UniProt Q9NRA0); conditions: at 0.1 µM
# T3 sequence (whole entry): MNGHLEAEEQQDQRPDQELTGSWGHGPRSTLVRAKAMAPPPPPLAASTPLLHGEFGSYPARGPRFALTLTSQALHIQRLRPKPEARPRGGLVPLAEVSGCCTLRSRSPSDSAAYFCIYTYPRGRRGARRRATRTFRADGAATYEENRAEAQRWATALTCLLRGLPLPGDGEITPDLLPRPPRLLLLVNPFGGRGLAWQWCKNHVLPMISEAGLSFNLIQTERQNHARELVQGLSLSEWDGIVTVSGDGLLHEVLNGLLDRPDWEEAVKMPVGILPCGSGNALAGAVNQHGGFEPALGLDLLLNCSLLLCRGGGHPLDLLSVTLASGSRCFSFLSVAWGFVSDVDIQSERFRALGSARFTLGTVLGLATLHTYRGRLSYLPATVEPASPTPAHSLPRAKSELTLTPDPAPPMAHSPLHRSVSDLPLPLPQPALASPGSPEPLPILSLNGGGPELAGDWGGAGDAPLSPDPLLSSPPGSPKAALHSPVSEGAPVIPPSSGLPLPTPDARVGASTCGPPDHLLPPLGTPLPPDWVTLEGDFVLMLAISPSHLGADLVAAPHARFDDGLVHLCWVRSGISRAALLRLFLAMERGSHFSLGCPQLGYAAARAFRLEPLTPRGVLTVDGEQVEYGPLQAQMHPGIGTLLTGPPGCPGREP
# [13] = molecular target: T3, Sphingosine kinase 2 (Homo sapiens); conditions: at 1 µM
# [14] = molecular target: Casein kinase II subunit alpha (Homo sapiens) (UniProt P68400); conditions: at 0.1 µM
# Chain of Casein kinase II subunit alpha (Homo sapiens) (P68400 whole entry, looked up): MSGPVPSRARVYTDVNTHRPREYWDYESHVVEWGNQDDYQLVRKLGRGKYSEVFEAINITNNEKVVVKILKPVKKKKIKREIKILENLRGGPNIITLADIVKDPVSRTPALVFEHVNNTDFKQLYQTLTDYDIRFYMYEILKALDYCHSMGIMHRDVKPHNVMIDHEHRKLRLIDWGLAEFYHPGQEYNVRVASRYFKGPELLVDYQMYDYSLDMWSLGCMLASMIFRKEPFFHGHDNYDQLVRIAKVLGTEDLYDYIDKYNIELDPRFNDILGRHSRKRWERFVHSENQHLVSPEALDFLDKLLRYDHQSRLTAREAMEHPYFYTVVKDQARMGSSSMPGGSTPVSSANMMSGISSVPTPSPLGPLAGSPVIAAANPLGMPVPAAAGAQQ
# [15] = molecular target: Casein kinase II subunit alpha (Homo sapiens) (UniProt P68400); conditions: at 1 µM
# [16] = molecular target: T4, Inhibitor of nuclear factor kappa-B kinase subunit alpha (Homo sapiens) (UniProt O15111); conditions: at 0.1 µM
# T4 sequence (whole entry): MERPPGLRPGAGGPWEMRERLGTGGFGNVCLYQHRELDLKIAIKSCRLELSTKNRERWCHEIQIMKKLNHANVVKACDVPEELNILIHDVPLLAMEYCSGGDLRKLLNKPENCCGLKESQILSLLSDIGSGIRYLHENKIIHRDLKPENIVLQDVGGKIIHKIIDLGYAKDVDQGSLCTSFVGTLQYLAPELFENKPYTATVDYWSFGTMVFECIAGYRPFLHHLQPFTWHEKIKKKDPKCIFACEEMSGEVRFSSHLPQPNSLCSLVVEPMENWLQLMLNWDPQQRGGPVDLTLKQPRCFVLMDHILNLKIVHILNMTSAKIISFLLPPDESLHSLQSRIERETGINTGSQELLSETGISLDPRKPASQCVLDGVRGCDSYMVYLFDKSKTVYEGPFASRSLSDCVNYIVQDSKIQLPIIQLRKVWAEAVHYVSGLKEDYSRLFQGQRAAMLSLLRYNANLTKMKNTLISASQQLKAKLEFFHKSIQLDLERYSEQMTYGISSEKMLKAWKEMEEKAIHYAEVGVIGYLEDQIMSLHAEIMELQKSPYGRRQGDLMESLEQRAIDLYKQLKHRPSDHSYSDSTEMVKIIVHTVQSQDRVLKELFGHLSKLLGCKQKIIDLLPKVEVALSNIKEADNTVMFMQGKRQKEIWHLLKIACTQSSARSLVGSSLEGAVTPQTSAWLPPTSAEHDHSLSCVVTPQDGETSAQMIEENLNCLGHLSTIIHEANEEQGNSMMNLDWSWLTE
# [17] = molecular target: T4, Inhibitor of nuclear factor kappa-B kinase subunit alpha (Homo sapiens); conditions: at 1 µM
# [18] = molecular target: T5, Inhibitor of nuclear factor kappa-B kinase subunit beta (Homo sapiens) (UniProt O14920); conditions: at 0.1 µM
# T5 sequence (whole entry): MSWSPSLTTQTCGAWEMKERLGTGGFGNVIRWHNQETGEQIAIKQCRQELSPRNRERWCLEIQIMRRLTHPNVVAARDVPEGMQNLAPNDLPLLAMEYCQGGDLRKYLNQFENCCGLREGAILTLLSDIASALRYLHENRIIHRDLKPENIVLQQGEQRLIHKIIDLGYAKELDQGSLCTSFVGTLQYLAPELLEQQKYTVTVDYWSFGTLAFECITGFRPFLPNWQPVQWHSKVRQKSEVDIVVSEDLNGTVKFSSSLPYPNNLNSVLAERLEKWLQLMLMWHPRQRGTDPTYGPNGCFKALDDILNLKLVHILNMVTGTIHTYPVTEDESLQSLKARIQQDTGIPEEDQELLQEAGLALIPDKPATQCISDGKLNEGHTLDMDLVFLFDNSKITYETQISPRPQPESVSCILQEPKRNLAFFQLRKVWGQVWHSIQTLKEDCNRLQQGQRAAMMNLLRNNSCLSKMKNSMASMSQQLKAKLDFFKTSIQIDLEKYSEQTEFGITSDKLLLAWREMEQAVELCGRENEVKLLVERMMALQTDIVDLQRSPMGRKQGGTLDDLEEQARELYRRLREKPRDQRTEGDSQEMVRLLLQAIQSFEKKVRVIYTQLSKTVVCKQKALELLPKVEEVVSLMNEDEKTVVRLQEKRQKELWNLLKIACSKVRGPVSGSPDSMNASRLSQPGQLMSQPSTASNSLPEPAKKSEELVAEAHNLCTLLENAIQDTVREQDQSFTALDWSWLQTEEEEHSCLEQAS
# [19] = molecular target: T5, Inhibitor of nuclear factor kappa-B kinase subunit beta (Homo sapiens); conditions: at 1 µM
# [20] = molecular target: T6, Inhibitor of nuclear factor kappa-B kinase subunit epsilon (Homo sapiens) (UniProt Q14164); conditions: at 0.1 µM;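 further: mean inhibition of IKKε reported, from the GSK PKIS dataset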
# T6 sequence (whole entry): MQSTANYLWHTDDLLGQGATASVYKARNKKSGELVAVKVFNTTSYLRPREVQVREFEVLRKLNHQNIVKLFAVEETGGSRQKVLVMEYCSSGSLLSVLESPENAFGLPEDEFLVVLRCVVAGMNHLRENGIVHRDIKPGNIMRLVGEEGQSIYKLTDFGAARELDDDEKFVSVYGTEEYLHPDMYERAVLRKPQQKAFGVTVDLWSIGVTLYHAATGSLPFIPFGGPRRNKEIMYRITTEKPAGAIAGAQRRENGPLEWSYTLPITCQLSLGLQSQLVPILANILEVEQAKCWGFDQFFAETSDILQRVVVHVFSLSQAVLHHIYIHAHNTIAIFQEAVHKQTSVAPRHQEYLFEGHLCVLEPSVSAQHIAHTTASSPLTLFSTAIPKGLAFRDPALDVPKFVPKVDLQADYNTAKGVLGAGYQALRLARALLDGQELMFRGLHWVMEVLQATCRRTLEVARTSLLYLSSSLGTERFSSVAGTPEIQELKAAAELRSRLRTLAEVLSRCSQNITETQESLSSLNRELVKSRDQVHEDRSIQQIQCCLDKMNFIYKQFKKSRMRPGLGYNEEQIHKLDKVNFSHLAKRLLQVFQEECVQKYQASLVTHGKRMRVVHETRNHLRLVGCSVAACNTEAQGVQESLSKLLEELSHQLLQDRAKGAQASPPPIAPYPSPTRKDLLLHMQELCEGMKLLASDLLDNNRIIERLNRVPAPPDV
SMILES,inhibition [1],inhibition [2],inhibition [3],inhibition [4],inhibition [5],inhibition [6],inhibition [7],inhibition [8],inhibition [9],inhibition [10],inhibition [11],inhibition [12],inhibition [13],inhibition [14],inhibition [15],inhibition [16],inhibition [17],inhibition [18],inhibition [19],inhibition [20]
Fc1ccc(-c2cc(-c3c[nH]nc3-c3ccccn3)ccn2)cc1,3.28%,-0.82%,1.31%,4.44%,3.51%,2.06%,3.22%,-6.09%,-0.81%,1.6%,-2.44%,-0.74%,-0.12%,3.83%,11.9%,5.34%,3.99%,5.76%,9.85%,8.65%
Fc1ccc(-c2nn3ncccc3c2-c2ccnc(Nc3ccc4c(c3)OCCO4)n2)cc1,4.06%,-3.43%,-6.44%,3.44%,6.99%,3.64%,9.87%,-5.48%,-0.74%,1.29%,0.16%,0%,0.35%,2.03%,0.07%,9.88%,7.87%,5.46%,4.62%,5.66%
CCn1c(-c2nonc2N)nc2ccccc21,1.22%,-2.61%,-2.83%,3.75%,1.82%,3.37%,3.25%,7.06%,0.95%,0.28%,1.74%,13.1%,-0.24%,0.89%,-1.31%,-3.92%,-1.19%,2.35%,-1%,2.9%
COc1ccc(-c2nn3ncccc3c2-c2ccnc(Nc3ccc4c(c3)OCCO4)n2)cc1,1.16%,-0.82%,-2.72%,2.37%,3.63%,2.13%,5.91%,-2.82%,-1.12%,-0.35%,-0.22%,-0.07%,0.39%,7.89%,3.92%,6.88%,1.71%,3.03%,1.7%,1.54%
CCn1cc(-c2ccnc3[nH]ccc23)c(-c2cccc(NC(=O)Nc3ccc(OCc4ccccc4)cc3)c2)n1,-0.76%,-3.33%,-4.16%,-0.66%,0.08%,-0.3%,1.17%,2.47%,-1.05%,-0.21%,-4.04%,-0.83%,-0.59%,9.36%,-1.27%,1.99%,-6.8%,4.3%,5.23%,-4.18%
CCN1CCC(CC(=O)Nc2n[nH]c3nnc(-c4cccc(F)c4F)cc23)CC1,1.97%,-2.57%,-3.98%,3.38%,2.58%,2.16%,1.94%,2.58%,-1.91%,0.09%,1.84%,-1.05%,0%,5.23%,2.82%,4.71%,0.12%,5.28%,3.6%,4.71%
